# Test results published in ChEMBL document CHEMBL1961873, “Compounds: GSK PKIS; Assays: Nanosyn kinase panel” (2012).
# Assays:
# [1] = molecular target: T1, Mitogen-activated protein kinase 12 (Homo sapiens) (UniProt P53778); settings: at 1 µM;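 note: values are averaged p38gamma kinase inhibition readings, compounds tested at 1 µM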
# T1 sequence (whole entry): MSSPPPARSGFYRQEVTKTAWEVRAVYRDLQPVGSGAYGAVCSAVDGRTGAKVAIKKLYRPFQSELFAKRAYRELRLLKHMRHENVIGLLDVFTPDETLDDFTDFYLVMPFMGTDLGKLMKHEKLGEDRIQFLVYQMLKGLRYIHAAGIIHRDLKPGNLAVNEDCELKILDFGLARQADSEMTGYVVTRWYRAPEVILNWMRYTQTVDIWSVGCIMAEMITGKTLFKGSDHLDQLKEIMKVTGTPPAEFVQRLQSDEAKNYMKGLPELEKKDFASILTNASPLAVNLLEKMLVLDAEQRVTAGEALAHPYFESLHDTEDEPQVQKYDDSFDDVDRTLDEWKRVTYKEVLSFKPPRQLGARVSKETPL
# [2] = molecular target: SRSF protein kinase 1 (Homo sapiens) (UniProt Q96SB4); settings: at 0.1 µM
# [3] = molecular target: SRSF protein kinase 1 (Homo sapiens) (UniProt Q96SB4); settings: at 1 µM
# [4] = molecular target: Phosphatidylinositol 4,5-bisphosphate 3-kinase catalytic subunit alpha isoform (Homo sapiens) (UniProt P42336); settings: at 0.1 µM
# [5] = molecular target: Phosphatidylinositol 4,5-bisphosphate 3-kinase catalytic subunit alpha isoform (Homo sapiens) (UniProt P42336); settings: at 1 µM
# [6] = molecular target: T2, Phosphatidylinositol 4,5-bisphosphate 3-kinase catalytic subunit delta isoform (Homo sapiens) (UniProt O00329); settings: at 0.1 µM
# T2 sequence (whole entry): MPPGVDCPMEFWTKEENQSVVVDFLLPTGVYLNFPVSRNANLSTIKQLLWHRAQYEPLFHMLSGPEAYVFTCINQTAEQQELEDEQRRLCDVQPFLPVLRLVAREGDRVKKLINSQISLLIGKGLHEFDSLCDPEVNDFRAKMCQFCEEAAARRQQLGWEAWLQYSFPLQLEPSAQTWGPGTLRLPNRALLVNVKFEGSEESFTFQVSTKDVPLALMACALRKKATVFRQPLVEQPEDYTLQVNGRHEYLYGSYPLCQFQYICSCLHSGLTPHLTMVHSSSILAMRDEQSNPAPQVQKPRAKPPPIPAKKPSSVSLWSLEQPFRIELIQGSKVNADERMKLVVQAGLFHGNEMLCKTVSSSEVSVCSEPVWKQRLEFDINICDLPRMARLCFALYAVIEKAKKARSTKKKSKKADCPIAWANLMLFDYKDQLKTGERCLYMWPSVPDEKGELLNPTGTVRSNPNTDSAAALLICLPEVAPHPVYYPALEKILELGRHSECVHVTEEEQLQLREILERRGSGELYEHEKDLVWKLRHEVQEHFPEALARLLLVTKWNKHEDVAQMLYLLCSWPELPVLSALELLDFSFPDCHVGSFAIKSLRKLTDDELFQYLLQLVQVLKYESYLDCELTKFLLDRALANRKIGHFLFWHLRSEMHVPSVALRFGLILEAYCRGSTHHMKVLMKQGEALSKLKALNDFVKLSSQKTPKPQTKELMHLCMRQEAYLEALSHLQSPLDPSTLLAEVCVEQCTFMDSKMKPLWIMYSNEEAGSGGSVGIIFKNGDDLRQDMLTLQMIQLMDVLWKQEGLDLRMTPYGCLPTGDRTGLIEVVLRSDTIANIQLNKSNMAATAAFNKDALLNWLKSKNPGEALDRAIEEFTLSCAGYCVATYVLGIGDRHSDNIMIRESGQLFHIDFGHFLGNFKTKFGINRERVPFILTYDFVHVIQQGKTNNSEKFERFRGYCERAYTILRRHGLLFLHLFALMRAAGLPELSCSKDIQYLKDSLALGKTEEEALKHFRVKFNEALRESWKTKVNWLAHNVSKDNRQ
# [7] = molecular target: T2, Phosphatidylinositol 4,5-bisphosphate 3-kinase catalytic subunit delta isoform (Homo sapiens); settings: at 1 µM
# [8] = molecular target: Phosphatidylinositol 4-kinase beta (Homo sapiens) (UniProt Q9UBF8); settings: at 0.1 µM
# [9] = molecular target: Phosphatidylinositol 4-kinase beta (Homo sapiens) (UniProt Q9UBF8); settings: at 1 µM
# [10] = molecular target: Sphingosine kinase 1 (Homo sapiens) (UniProt Q9NYA1); settings: at 0.1 µM
# [11] = molecular target: Sphingosine kinase 1 (Homo sapiens) (UniProt Q9NYA1); settings: at 1 µM
# [12] = molecular target: T3, Sphingosine kinase 2 (Homo sapiens) (UniProt Q9NRA0); settings: at 0.1 µM
# T3 sequence (whole entry): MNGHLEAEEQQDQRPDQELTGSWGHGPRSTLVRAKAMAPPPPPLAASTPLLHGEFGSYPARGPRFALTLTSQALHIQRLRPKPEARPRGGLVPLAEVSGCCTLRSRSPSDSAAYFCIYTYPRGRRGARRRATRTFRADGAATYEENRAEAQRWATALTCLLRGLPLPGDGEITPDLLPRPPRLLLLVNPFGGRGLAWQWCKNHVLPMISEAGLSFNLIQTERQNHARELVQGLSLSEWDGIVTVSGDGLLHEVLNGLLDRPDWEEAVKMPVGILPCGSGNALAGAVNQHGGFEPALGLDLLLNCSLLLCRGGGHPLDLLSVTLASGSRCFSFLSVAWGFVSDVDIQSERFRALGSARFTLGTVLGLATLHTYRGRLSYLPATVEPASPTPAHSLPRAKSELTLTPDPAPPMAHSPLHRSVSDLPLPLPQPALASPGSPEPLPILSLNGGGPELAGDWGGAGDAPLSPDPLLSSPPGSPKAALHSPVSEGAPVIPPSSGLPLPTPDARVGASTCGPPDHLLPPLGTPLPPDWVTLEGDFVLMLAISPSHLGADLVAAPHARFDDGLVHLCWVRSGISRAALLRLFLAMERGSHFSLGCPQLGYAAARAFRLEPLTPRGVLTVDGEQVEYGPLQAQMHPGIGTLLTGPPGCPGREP
# [13] = molecular target: T3, Sphingosine kinase 2 (Homo sapiens); settings: at 1 µM
# [14] = molecular target: Casein kinase II subunit alpha (Homo sapiens) (UniProt P68400); settings: at 0.1 µM
# [15] = molecular target: Casein kinase II subunit alpha (Homo sapiens) (UniProt P68400); settings: at 1 µM
# [16] = molecular target: T4, Inhibitor of nuclear factor kappa-B kinase subunit alpha (Homo sapiens) (UniProt O15111); settings: at 0.1 µM
# T4 sequence (whole entry): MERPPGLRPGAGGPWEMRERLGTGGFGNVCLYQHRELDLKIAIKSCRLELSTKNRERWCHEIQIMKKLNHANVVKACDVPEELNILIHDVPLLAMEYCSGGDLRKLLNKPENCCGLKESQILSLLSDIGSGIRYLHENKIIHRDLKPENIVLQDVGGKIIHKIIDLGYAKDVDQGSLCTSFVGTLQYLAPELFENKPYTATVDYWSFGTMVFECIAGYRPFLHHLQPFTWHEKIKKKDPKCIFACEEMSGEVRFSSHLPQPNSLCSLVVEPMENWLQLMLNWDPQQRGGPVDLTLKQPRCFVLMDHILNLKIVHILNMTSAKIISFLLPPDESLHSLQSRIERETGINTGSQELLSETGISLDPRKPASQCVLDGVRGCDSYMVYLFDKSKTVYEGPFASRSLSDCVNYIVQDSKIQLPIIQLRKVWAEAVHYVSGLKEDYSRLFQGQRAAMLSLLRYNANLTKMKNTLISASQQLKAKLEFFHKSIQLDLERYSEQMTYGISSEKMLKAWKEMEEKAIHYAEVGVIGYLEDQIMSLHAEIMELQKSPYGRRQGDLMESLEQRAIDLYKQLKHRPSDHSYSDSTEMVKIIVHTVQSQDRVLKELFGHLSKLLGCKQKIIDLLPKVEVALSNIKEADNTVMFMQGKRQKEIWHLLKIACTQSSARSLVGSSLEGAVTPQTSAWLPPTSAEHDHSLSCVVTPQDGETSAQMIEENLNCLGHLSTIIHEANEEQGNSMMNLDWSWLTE
# [17] = molecular target: T4, Inhibitor of nuclear factor kappa-B kinase subunit alpha (Homo sapiens); settings: at 1 µM
# [18] = molecular target: T5, Inhibitor of nuclear factor kappa-B kinase subunit beta (Homo sapiens) (UniProt O14920); settings: at 0.1 µM
# T5 sequence (whole entry): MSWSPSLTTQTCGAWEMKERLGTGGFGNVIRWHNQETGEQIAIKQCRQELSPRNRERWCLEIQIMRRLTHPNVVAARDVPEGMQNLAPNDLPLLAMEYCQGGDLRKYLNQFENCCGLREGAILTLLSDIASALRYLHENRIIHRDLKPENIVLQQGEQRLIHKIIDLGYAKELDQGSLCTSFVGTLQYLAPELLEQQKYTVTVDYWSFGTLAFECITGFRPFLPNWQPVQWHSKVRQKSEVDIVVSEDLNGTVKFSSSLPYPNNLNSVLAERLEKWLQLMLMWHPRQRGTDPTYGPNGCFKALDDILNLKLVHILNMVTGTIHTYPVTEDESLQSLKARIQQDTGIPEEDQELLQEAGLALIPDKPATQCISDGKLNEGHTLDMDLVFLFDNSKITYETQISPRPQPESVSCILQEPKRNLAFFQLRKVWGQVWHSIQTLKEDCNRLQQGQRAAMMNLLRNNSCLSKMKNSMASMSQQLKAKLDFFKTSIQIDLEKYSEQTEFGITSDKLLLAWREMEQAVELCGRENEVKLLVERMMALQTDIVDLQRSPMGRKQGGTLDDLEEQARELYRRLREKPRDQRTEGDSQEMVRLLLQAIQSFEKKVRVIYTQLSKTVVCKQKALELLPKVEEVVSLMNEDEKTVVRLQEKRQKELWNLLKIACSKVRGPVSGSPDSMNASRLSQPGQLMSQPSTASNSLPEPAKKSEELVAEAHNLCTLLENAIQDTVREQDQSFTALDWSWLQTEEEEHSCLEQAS
# [19] = molecular target: T5, Inhibitor of nuclear factor kappa-B kinase subunit beta (Homo sapiens); settings: at 1 µM
# [20] = molecular target: T6, Inhibitor of nuclear factor kappa-B kinase subunit epsilon (Homo sapiens) (UniProt Q14164); settings: at 0.1 µM;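 note: mean inhibition of IKKε reported, from the GSK PKIS dataset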
# T6 sequence (whole entry): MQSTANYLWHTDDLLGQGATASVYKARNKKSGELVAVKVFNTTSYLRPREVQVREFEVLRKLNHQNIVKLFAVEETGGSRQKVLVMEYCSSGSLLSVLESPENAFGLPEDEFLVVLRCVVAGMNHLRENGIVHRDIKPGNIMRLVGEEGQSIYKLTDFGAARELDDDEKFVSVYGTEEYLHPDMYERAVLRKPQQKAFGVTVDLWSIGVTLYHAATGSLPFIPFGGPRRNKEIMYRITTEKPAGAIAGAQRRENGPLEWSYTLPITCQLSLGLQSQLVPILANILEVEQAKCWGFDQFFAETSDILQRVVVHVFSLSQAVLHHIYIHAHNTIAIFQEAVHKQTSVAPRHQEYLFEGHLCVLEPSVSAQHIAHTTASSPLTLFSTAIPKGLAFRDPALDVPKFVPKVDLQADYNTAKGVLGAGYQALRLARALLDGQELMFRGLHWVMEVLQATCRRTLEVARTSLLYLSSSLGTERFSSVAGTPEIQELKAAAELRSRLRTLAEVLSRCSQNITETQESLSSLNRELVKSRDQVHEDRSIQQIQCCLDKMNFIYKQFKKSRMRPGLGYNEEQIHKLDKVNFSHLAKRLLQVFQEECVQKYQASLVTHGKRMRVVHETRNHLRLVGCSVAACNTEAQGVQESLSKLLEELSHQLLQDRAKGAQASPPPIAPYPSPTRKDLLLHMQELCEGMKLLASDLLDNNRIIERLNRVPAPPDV
# Chain of Casein kinase II subunit alpha (Homo sapiens) (P68400 whole entry, looked up): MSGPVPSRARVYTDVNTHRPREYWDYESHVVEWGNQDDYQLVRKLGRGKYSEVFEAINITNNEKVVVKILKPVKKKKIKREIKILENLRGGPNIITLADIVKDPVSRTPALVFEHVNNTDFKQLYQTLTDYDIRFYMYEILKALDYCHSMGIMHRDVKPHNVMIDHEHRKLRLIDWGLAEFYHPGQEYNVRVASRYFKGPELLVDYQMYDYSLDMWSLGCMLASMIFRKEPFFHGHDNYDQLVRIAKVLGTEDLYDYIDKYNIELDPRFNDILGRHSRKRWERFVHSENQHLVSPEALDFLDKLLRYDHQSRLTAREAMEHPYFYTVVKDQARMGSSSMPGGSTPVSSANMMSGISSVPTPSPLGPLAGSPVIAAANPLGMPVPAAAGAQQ
# Chain of Phosphatidylinositol 4-kinase beta (Homo sapiens) (Q9UBF8 2-816 limits assumed): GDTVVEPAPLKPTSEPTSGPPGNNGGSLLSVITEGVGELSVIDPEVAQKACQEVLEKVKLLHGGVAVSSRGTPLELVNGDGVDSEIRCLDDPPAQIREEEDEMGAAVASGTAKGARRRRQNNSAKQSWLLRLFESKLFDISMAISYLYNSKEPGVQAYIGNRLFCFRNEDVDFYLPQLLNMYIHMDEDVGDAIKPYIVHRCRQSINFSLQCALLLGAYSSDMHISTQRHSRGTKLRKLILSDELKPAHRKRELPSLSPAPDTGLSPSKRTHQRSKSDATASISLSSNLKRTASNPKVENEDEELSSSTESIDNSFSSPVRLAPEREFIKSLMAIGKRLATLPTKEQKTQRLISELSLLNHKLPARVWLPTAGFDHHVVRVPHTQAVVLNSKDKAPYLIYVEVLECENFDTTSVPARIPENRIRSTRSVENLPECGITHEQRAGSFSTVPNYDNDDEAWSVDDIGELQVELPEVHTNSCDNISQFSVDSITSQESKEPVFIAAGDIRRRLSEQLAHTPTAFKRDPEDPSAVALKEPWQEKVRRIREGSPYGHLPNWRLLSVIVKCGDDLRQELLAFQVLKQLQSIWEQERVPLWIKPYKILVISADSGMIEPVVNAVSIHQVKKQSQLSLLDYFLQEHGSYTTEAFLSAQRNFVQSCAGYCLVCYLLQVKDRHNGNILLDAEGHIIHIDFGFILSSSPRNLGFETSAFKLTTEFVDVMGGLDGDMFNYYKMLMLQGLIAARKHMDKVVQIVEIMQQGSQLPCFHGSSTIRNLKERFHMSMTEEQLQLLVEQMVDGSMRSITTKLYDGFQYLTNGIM
# Chain of SRSF protein kinase 1 (Homo sapiens) (Q96SB4 whole entry, canonical isoform): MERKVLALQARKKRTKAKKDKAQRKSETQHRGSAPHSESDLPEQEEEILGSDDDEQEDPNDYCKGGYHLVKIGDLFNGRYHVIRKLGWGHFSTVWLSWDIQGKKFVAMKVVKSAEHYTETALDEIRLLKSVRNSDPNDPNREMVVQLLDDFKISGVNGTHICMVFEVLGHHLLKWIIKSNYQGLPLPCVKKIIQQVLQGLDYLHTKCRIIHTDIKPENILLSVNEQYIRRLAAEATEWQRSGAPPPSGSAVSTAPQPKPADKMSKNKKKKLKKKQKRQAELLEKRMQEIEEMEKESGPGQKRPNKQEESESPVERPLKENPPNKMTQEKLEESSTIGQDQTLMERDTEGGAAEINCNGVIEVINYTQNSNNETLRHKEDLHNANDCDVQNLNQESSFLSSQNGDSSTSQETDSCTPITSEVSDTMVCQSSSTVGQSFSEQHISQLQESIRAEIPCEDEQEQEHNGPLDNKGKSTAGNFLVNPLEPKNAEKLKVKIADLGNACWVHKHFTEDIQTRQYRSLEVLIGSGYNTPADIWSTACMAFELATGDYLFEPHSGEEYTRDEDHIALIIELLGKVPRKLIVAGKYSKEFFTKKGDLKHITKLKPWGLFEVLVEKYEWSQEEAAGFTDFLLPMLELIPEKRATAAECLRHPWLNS
# Chain of Sphingosine kinase 1 (Homo sapiens) (Q9NYA1 whole entry): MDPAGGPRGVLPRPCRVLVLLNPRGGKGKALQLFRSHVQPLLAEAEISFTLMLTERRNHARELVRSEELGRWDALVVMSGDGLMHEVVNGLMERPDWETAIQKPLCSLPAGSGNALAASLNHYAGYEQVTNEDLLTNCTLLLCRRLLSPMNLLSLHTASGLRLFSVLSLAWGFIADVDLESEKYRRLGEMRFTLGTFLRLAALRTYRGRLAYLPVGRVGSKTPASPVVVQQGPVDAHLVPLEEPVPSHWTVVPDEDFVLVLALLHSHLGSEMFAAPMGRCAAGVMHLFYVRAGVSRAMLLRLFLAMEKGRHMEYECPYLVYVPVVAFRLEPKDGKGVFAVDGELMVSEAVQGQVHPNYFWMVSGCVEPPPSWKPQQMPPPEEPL
# Chain of Phosphatidylinositol 4,5-bisphosphate 3-kinase catalytic subunit alpha isoform (Homo sapiens) (P42336 whole entry, canonical isoform): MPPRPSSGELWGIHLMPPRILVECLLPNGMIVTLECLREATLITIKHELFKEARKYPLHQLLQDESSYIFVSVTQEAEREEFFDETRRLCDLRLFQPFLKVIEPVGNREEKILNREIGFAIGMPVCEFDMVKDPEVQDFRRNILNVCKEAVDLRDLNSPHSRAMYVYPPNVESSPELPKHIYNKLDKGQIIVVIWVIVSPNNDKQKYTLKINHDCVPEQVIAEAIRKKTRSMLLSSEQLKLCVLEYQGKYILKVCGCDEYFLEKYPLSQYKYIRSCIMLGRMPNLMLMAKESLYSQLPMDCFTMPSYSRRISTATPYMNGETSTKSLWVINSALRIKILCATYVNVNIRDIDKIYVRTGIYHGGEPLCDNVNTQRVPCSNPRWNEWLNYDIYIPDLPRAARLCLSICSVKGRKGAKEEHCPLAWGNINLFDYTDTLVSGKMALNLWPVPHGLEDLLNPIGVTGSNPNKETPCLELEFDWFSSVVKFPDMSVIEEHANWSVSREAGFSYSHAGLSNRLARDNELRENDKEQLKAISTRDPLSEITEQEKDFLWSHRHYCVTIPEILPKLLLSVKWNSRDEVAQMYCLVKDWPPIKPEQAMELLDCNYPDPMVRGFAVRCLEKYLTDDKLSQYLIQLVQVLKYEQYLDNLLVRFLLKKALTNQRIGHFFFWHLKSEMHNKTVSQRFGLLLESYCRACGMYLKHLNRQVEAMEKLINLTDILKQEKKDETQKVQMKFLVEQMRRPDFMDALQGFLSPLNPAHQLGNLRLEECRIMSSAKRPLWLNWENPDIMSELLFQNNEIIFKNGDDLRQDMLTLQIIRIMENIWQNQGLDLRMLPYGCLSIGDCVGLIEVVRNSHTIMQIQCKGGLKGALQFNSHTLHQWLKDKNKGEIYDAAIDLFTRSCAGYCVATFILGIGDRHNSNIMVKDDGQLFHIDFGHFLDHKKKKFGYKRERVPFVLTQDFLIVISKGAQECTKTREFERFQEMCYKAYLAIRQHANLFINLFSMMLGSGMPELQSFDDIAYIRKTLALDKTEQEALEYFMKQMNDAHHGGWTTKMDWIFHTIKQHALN
Compound,inhibition [1] [%],inhibition [2] [%],inhibition [3] [%],inhibition [4] [%],inhibition [5] [%],inhibition [6] [%],inhibition [7] [%],inhibition [8] [%],inhibition [9] [%],inhibition [10] [%],inhibition [11] [%],inhibition [12] [%],inhibition [13] [%],inhibition [14] [%],inhibition [15] [%],inhibition [16] [%],inhibition [17] [%],inhibition [18] [%],inhibition [19] [%],inhibition [20] [%]
Oc1cccc(-c2nc(-c3ccccc3)[nH]c2-c2ccncc2)c1,1.56,-1.52,0.98,2.99,2.95,2.01,1.67,-5.44,-3.49,1.87,-1.58,0.02,-1.65,3.96,9.51,2.95,5.47,5.25,3.12,5.43
Nc1nccc(C#Cc2cncnc2Nc2ccc(OCc3cccc(F)c3)c(Cl)c2)n1,3.22,-1.73,-2.48,2.82,4.72,1.22,4.71,-2.78,-0.63,-2.09,-0.71,0.13,-9.13,1.6,2.69,7.39,2.46,2.27,-0.17,4.71
COc1ccc(-c2nn3ncccc3c2-c2ccnc(Nc3cccc(C(F)(F)F)c3)n2)cc1,2.35,-2.17,-1.48,2.28,2.8,-0.05,2.34,4.99,-1.04,0.03,1.42,-1.04,-0.08,6.68,1.12,3.17,8.21,3.3,4.64,4.96
ON=C1CCc2cc(-c3nc(C4CCNCC4)[nH]c3-c3ccncc3)ccc21,1,-1.62,-5.28,-1.04,0,0.31,3.08,2.07,-0.63,-1.16,-2.71,0.13,-0.91,-3.67,-3.6,-9.89,-1.59,6.16,4.62,1.88
COc1cccc(-n2nc(C)c3c(N/N=C(\C)c4ccncc4)ncnc32)c1,0.35,-2.19,-2.27,-0.84,-0.14,-1.39,6.02,-2.42,-3.63,1.12,2.22,0.03,0,2.16,6.88,1.96,-2.68,1.3,1.94,-1.8
CCOc1nccc2c1nc(-c1nonc1N)n2CC,3.14,0.65,6.12,2.9,1.35,0.56,0.99,7.22,0.43,0.81,7.65,-0.3,0.06,5.33,14.6,2.3,3.59,0.86,5.41,7.17
NS(=O)(=O)c1ccc(N/N=C2\C(=O)Nc3ccc(Cl)cc32)cc1,2.14,-1.45,0.49,2.11,2.12,0.01,0.13,5.17,-1.54,0.4,-4.27,0,-3.44,4.94,14,-0.36,10.7,4.8,5.46,7.49
